Source: PubChem BioAssay (NCATS)
Values without a mark were called inactive. Records with an inconclusive call do not appear. Where a call stands in place of a potency, no number is given. Calls of active or inactive are those of the source. The call rests on the fitted dose curve; in most records, active means well fitted curve in the direction sought with a large enough effect; inconclusive means small, poorly fitted or top-dose-only effect, or another doubt; inactive means no such curve, though single readings can be large; an effect the other way counts as inactive or inconclusive.

How the values were obtained:
[1] = target: Glutathione peroxidase 1 (Homo sapiens) (UniProt P07203); assay: Primary qHTS Assay for Inhibitors of Recombinant Selenoprotein Glutathione Peroxidase 1 (GPX1) (AID 1845191); conditions: recombinant GPX1, GR-coupled NADPH fluorescence, 15 min; series mostly up to 48.8 µM; further: nearly all actives have a fitted effect of over 65% in size
Chain of Glutathione peroxidase 1 (Homo sapiens) (P07203 whole entry, looked up): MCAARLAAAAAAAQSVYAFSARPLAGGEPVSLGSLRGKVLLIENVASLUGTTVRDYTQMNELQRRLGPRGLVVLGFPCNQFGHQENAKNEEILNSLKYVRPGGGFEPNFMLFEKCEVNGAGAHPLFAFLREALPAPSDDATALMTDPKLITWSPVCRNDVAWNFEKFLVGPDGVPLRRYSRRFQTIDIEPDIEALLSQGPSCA
In short: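 Recombinant GPX1 (10 nM final) was preincubated with compound for 30 min at room temperature, then reacted with 1 mM GSH, 0.5 mM CHP, 0.5 mM NADPH and 100 nM glutathione reductase; NADPH fluorescence (340/450 nm) was read at 0 and 15 min.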

[2] = target: Phospholipid hydroperoxide glutathione peroxidase GPX4 (Homo sapiens) (UniProt P36969); assay: Primary qHTS Assay for Inhibitors of Recombinant Selenoprotein Glutathione Peroxidase 4 (GPX4) (AID 1845192); conditions: recombinant GPX4, GR-coupled NADPH fluorescence, 15 min; series mostly up to 50 µM; further: nearly all actives have a fitted effect of over 65% in size
Chain of Phospholipid hydroperoxide glutathione peroxidase GPX4 (Homo sapiens) (P36969 whole entry, looked up): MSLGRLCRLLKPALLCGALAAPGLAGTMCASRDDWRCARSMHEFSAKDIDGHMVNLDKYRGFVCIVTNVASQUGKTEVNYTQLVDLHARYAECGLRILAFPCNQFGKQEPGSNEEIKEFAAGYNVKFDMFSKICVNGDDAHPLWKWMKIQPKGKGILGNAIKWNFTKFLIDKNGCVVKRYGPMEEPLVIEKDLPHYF
In short: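 GR-coupled readout: 100 nM GR, 1 mM GSH, 0.5 mM NADPH; NADPH fluorescence (ex 340/em 450 nm) read at t=0 and after 15 min RT. GPX4 200 nM, preincubated 30 min with compound; substrate 0.5 mM CHP.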

[3] = target: Luciferin 4-monooxygenase (Photinus pyralis) (UniProt P08659); assay: Primary firefly luciferase (FLuc) qHTS assay for identification of artifact compounds. (AID 1845220); conditions: purified firefly luciferase, luminescence, 5 min; series mostly up to 54.1 µM; further: nearly all actives have a fitted effect of over 60% in size; further: potency means the concentration at half of the fitted maximal effect
In short: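 Reaction readout was CCD-imaged luminescence, taken 5 min after adding 10 nM purified firefly enzyme to compound-treated wells holding 10 uM luciferin and ATP in pH 7.6 buffer.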

[4] = system: Nanoluciferase (engineered Oplophorus gracilirostris luciferase); assay: Primary Nanoluciferase (NLuc) qHTS assay for identification of artifact compounds. (AID 1845222); conditions: NLuc-conditioned medium, Nano-Glo luminescence, 5 min; series mostly up to 54.1 µM;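 further: NLuc secreted into diluted conditioned medium of S16 cells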
In short: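 Concentration-response data were obtained by luminescence after 5 min with Nano-Glo substrate at 1:100. The enzyme was diluted S16 NLuc-expressing cell medium, preincubated with compound for 15 min at RT. Curves were fitted with a 4-parameter Hill model.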

[5] = Primary redox qHTS assay for identification of artifact compounds. (AID 1845223); conditions: Amplex Red/HRP redox cycling with DTT, fluorescence; series mostly up to 53.8 µM
In short: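 Amplex Red (25 uM) and HRP (250 mU/mL) in HBSS, with compounds for 15 min, then 250 uM DTT for 30 min, room temperature, dark. Fluorescence 525/598 nm read; normalized to DMSO and 10 uM DA3003; Hill fit.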

[6] = Primary fluorescence-based thiol-reactive (MSTI) qHTS assay for identification of artifact compounds. (AID 1845221); conditions: MSTI thiol-reactivity probe, 1 h; series mostly up to 53.8 µM; further: nearly all actives have a fitted effect of over 65% in size; further: potency means the concentration at half of the fitted maximal effect
In short: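 Compounds were incubated 1 h at room temperature in the dark with the MSTI probe (4 uM) in PBS pH 7.4, 2% DMSO. Signals were normalized between Acetyl-MSTI and MSTI.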

Q: Which Potency [1] does the source give for `COc1cc(OC)c(NC(=O)c2ccc(Cc3cc4c(cc3C)C(C)(C)CCC4(C)C)o2)c(OC)c1` here?
A: inactive

Q: What about the Potency [2] of the same molecule?
A: inactive

Q: What about the Potency [3] of the same molecule?
A: inactive

Q: And the Potency [4]?
A: inactive

Q: And the Potency [5]?
A: inactive

Q: What does the source list for `C=C(C)[C@@H]1CC=C(COC(=O)NC(=O)c2ncn3c(=O)n(C)nnc23)CC1`?
A: Potency [1]: inactive; Potency [2]: inactive; Potency [3]: inactive; Potency [4]: inactive; Potency [5]: inactive

Q: For `O=C(NNc1nc2cc(F)ccc2n2cccc12)c1cnccn1`, which Potency [1] is on record?
A: inactive

Q: What about the Potency [2] of the same molecule?
A: inactive

Q: What about the Potency [3] of the same molecule?
A: inactive

Q: And the Potency [4]?
A: inactive

Q: What about the Potency [5] of the same molecule?
A: inactive

Q: With `O=C(Nc1cccc([N+](=O)[O-])c1)c1cccc(S(=O)(=O)N2CCCCCC2)c1` as the molecule, how does the Potency [1] read?
A: inactive

Q: What about the Potency [2] of the same molecule?
A: inactive

Q: What about the Potency [3] of the same molecule?
A: inactive

Q: What about the Potency [4] of the same molecule?
A: inactive

Q: And the Potency [5]?
A: inactive

Q: With `CC(/C=C/C(=O)NO)=C\[C@@H](C)C(=O)c1ccc(N(C)C)cc1` as the molecule, how does the Potency [1] read?
A: inactive

Q: What about the Potency [2] of the same molecule?
A: inactive

Q: And the Potency [3]?
A: inactive

Q: And the Potency [4]?
A: inactive

Q: What about the Potency [5] of the same molecule?
A: inactive

Q: Which Potency [1] does the source give for `COc1cc2ncnc(Nc3ccc(O)c(Br)c3)c2cc1OC` here?
A: inactive

Q: What about the Potency [2] of the same molecule?
A: inactive

Q: And the Potency [3]?
A: inactive

Q: What about the Potency [4] of the same molecule?
A: inactive

Q: What about the Potency [5] of the same molecule?
A: inactive

Q: With `O=[N+]([O-])c1ccc(Oc2ccc3c(c2)CCC(c2ccccc2)O3)nc1` (stereo not given) as the molecule, how does the Potency [1] read?
A: inactive

Q: And the Potency [2]?
A: inactive

Q: And the Potency [3]?
A: inactive

Q: What about the Potency [4] of the same molecule?
A: inactive

Q: And the Potency [5]?
A: inactive

Q: For `Cc1cc(F)ccc1[C@H]1C[C@@H](N2CCN3C(=O)CC[C@H]3C2)CCN1C(=O)N(C)[C@H](C)c1cc(C(F)(F)F)cc(C(F)(F)F)c1`, which Potency [1] is on record?
A: inactive

Q: What about the Potency [2] of the same molecule?
A: inactive

Q: What about the Potency [3] of the same molecule?
A: inactive

Q: And the Potency [4]?
A: inactive

Q: And the Potency [5]?
A: inactive

Q: Which Potency [1] does the source give for `CCOc1ccc(-n2c([C@@H](C)N(Cc3cccnc3)C(=O)Cc3ccc(OC(F)(F)F)cc3)nc3ncccc3c2=O)cc1` here?
A: inactive

Q: And the Potency [2]?
A: inactive

Q: And the Potency [3]?
A: inactive

Q: And the Potency [4]?
A: inactive

Q: And the Potency [5]?
A: inactive

Q: For `CC(C)=C[C@@H]1[C@H](CO[C@@H]2O[C@H](CO)[C@@H](O)[C@H](O)[C@H]2O)C1(C)C`, which Potency [1] is on record?
A: inactive

Q: And the Potency [2]?
A: inactive

Q: And the Potency [3]?
A: inactive

Q: What about the Potency [4] of the same molecule?
A: inactive

Q: What about the Potency [5] of the same molecule?
A: inactive

Q: With `C=C1C(=O)OC2CC(C)C(CCC(C)O)=CCC12` (stereo not given) as the molecule, how does the Potency [1] read?
A: inactive

Q: What about the Potency [2] of the same molecule?
A: inactive

Q: And the Potency [3]?
A: 6.75 µM (active)

Q: What about the Potency [4] of the same molecule?
A: inactive

Q: And the Potency [5]?
A: inactive

Q: Which results are given for `COc1cc(CCO)ccc1O[C@@H]1O[C@H](CO)[C@@H](O)[C@H](O)[C@H]1O`?
A: Potency [1]: inactive; Potency [2]: inactive; Potency [3]: inactive; Potency [4]: inactive; Potency [5]: inactive

Q: For `Cc1cc(C)c2c(c1)C(N(Cc1cc(C(F)(F)F)cc(C(F)(F)F)c1)c1nnn(C)n1)CCCN2CC1CCC(C(=O)O)CC1` (stereo not given), which Potency [1] is on record?
A: inactive

Q: What about the Potency [2] of the same molecule?
A: inactive

Q: And the Potency [3]?
A: inactive

Q: What about the Potency [4] of the same molecule?
A: inactive

Q: What about the Potency [5] of the same molecule?
A: inactive

Q: With `CC[C@H](C(=O)Nc1ccccc1N1CCCC1)c1ccccc1` as the molecule, how does the Potency [1] read?
A: inactive

Q: What about the Potency [2] of the same molecule?
A: inactive

Q: What about the Potency [3] of the same molecule?
A: inactive

Q: What about the Potency [4] of the same molecule?
A: inactive

Q: And the Potency [5]?
A: inactive

Q: For `C=C1C(=O)O[C@@H]2C3=C(C)CCC[C@]3(C)CC[C@@]12O`, which Potency [1] is on record?
A: inactive

Q: What about the Potency [2] of the same molecule?
A: inactive

Q: What about the Potency [3] of the same molecule?
A: inactive

Q: And the Potency [4]?
A: inactive

Q: What about the Potency [5] of the same molecule?
A: inactive

Q: With `O=C(NO)c1cnc(N2CCN(S(=O)(=O)c3ccc4ccccc4c3)CC2)nc1` as the molecule, how does the Potency [1] read?
A: inactive

Q: What about the Potency [2] of the same molecule?
A: inactive

Q: And the Potency [3]?
A: inactive

Q: And the Potency [4]?
A: inactive

Q: What about the Potency [5] of the same molecule?
A: inactive

Q: Which Potency [1] does the source give for `C=C1C(=O)OC[C@@H]1C/C=C(\C)CC1CC(C)C(=O)O1` (stereo not given in full) here?
A: inactive

Q: What about the Potency [2] of the same molecule?
A: inactive

Q: And the Potency [6]?
A: 8.44 µM (active)

Q: What about the Potency [4] of the same molecule?
A: inactive

Q: With `Cc1ccc(O)cc1Nc1ccnc(Nc2cccc(C(N)=O)c2)n1` as the molecule, how does the Potency [1] read?
A: inactive

Q: And the Potency [2]?
A: inactive

Q: What about the Potency [6] of the same molecule?
A: inactive

Q: And the Potency [4]?
A: inactive

Q: What about the Potency [5] of the same molecule?
A: inactive

Q: What does the source list for `C=C(C)Cn1c(SCC(=O)c2cccs2)nc2sc3c(c2c1=O)CCCC3`?
A: Potency [1]: inactive; Potency [2]: inactive; Potency [6]: inactive; Potency [4]: inactive; Potency [5]: inactive

Q: For `c1ccc(-c2cnn3cc(-c4ccc(OCCN5CCOCC5)cc4)cnc23)cc1`, which Potency [1] is on record?
A: inactive

Q: What about the Potency [2] of the same molecule?
A: inactive

Q: What about the Potency [6] of the same molecule?
A: inactive

Q: For `C=C1C(=O)O[C@H]2CC(=C)[C@H]3CC[C@@](C)(O)[C@@H]3CC12` (stereo not given in full), which Potency [1] is on record?
A: inactive

Q: What about the Potency [2] of the same molecule?
A: inactive

Q: What about the Potency [6] of the same molecule?
A: 5.32 µM (active)

Q: What about the Potency [4] of the same molecule?
A: inactive

Q: What about the Potency [5] of the same molecule?
A: inactive

Q: For `CNC(=O)c1ccc2c(c1)CCO[C@H]2CCN1CCN(c2ccc(OC)cc2)CC1`, which Potency [1] is on record?
A: inactive

Q: What about the Potency [2] of the same molecule?
A: inactive

Q: And the Potency [3]?
A: inactive

Q: What about the Potency [5] of the same molecule?
A: inactive

Q: Which Potency [1] does the source give for `CC(C)CCNc1ncccc1C(=O)N1CCN(Cc2ccccc2)CC1` here?
A: inactive

Q: What about the Potency [2] of the same molecule?
A: inactive

Q: And the Potency [6]?
A: inactive

Q: What about the Potency [4] of the same molecule?
A: inactive

Q: And the Potency [5]?
A: inactive

Q: With `Cc1cc(C(=O)Nc2cc(Nc3ccc4c(/C=C/c5ccccn5)n[nH]c4c3)ccc2F)n(C)n1` as the molecule, how does the Potency [1] read?
A: inactive

Q: And the Potency [2]?
A: inactive

Q: And the Potency [6]?
A: 11.9 µM (active)

Q: What about the Potency [4] of the same molecule?
A: inactive

Q: And the Potency [5]?
A: inactive

Q: With `O=C1Cc2c([nH]c3ccc(Br)cc23)-c2ncccc2N1` as the molecule, how does the Potency [1] read?
A: inactive

Q: And the Potency [2]?
A: inactive

Q: What about the Potency [3] of the same molecule?
A: inactive

Q: What about the Potency [5] of the same molecule?
A: inactive

Q: For `CC(C)Nc1nc(Nc2ccccc2)nc(-c2ccccc2)n1`, which Potency [1] is on record?
A: inactive

Q: What about the Potency [2] of the same molecule?
A: inactive

Q: And the Potency [6]?
A: inactive

Q: What about the Potency [4] of the same molecule?
A: inactive

Q: And the Potency [5]?
A: inactive

Q: For `CCCCOC(=O)NS(=O)(=O)c1sc(CC(C)C)cc1-c1ccc(Cn2ccnc2)cc1`, which Potency [1] is on record?
A: inactive

Q: And the Potency [2]?
A: inactive

Q: And the Potency [6]?
A: inactive

Q: And the Potency [4]?
A: inactive

Q: And the Potency [5]?
A: inactive

Q: Which Potency [1] does the source give for `O=C(Nc1ccc2[nH]nc(-c3ccncc3)c2c1)[C@@H]1CCN(CC(=O)N2CCN(c3ccc(-c4ncccn4)cc3)CC2)C1` here?
A: inactive

Q: And the Potency [2]?
A: inactive

Q: What about the Potency [6] of the same molecule?
A: inactive

Q: And the Potency [4]?
A: inactive

Q: What about the Potency [5] of the same molecule?
A: inactive
